Test results published in the OligoGym collection.

The sequences below were run against UTS2D (assay: pooled miR-30 sensor sort-seq; sequence = guide strand). Settings: shRNA.
Also: reference of the scale not given here.

Sequence | sensor-assay potency score (higher = more potent)
TTTTAGCTTTTCCAGCTGGTTA | -0.983
TAGGAGTCCAAAGCAAACAGTG | -0.558
TAAGATATGGTCGTCCATGCAC | -0.532
TTGTATATTTTTTATCTGGAAA | -1.16
TCTTTTAGCTTTTCCAGCTGGT | 0.0536

The sequences below were run against UXS1 in the same assay as above. Settings: shRNA.

Sequence | sensor-assay potency score (higher = more potent)
TAACTGAGCAAATTCTAGGATT | -0.862
TAATTAACTGAGCAAATTCTAG | -1.25
TTTTAGTTCACCATTTTCCTGG | 0.218
TATACATGTAGTTTGGAGGGGA | 0.245
TATCTGGTCAACCTCGATGTAG | -1.33
TTCAACCATCTCTTCAATCTTG | -0.0638
TTAACTGAGCAAATTCTAGGAT | 0.0899
TAGATCGCTGACGTACTGGAAC | -0.778
TTGTCTGAGACCCGGATCCGTA | -1.19
TAGGATTGTGTGTTCTTCTGGG | 0.906
TTAGTGGTTCAACCATCTCTTC | -1.31
TTTGTTTAAACCTTCCTCCAGC | -0.24

The sequences below were run against VAMP1 in the same assay as above. Settings: shRNA.

Sequence | sensor-assay potency score (higher = more potent)
TTACTGGTCATGTTAGGAGGAG | -0.535
TTTAGCTTGGCAGCACTGCTCT | -0.465
TTGACTGCAAAGTCCCAGGGTT | 0.215
TAGTCGTCTGTTACTGGTCATG | -1.49
TTTTGTTGCACATTTGCTCATG | -0.374
ATGATCATCATCTTGCAGTTTT | -0.861
TGCTGTAGTCGTCTGTTACTGG | -0.0703
TTTGGTGGAAGTACAACTGTTG | 0.106
TATGATGTCCACCACCTCCTCC | -0.679
TAGCTTGGCAGCACTGCTCTCA | -0.655
AGCATGATCATCATCTTGCAGT | -1.92
ATAACTACCACGATGATGGCAC | 0.289

The sequences below were run against VAMP8 in the same assay as above. Settings: shRNA.

Sequence | sensor-assay potency score (higher = more potent)
TAATATTCTTAACTCCCTCCAC | 0.103
ATGATAAAAACAATCACGCAGA | -0.843
AAGGACAATCATCTTCACGTTC | -0.269
ATGTCGTCTTGAAGTGCTCAGA | -1.56
ATCTTCACGTTCTTCCACCAGA | -1.17
ATCATCTTCACGTTCTTCCACC | -0.825
AGATCCTCTGTCTTGTTGCGGA | -1.4
TTCTGGGTCATAATATTCTTAA | -1.25
TTTCGAGCCACCTTCTGCGATG | -0.89
TTTTCGAGCCACCTTCTGCGAT | -1.17
TTTGCAGGTTCCGCACACGATC | -1.07
